From PubChem BioAssay AID1159580 (chemical genetic matrix, 2015)
Values joined by “and” are separate entries in the source; they are usually repeats but may differ in a detail not shown here. Equal entries are not always repeated. The campaign covered roughly 5,500 compounds. About 2,000 (36%) were called active. About 18% were inconclusive and are not listed. No stated cut-off is given here; in the data, active means normalized growth mostly below about 0.91 (no sharp cut-off); inconclusive means no clear call, values can overlap the other calls; inactive means mostly above about 0.92. The list shows a part of the results.

Test: chemical genetic growth profiling, strain panel (AID 1159580);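 further: tested at 20 µM; growth read once vehicle control cultures reached saturation at 30 °C; 1 = growth at the plate median or of vehicle wells; lower values mean less growth of the strain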
Details: growth OD

Measured: normalized growth

CC(N)C(=O)OC(C)(C)Cc1ccc(Cl)cc1 (stereo unspecified)
inactive: S. cerevisiae deletion strains, locus YJR075W, strain HOC1, active compounds read low 0.986 and 1 | S. cerevisiae deletion strains, locus YKL009W, strain mrt4, active compounds read low 0.922 | S. cerevisiae deletion strains, locus YKL068W, active compounds read low 0.992 | S. cerevisiae deletion strains, locus YKL085W, strain MDH1 (second series), active compounds read low 0.98 | S. cerevisiae deletion strains, locus YKL085W, strain MDH1, active compounds read low 0.98 | S. cerevisiae deletion strains, locus YKL160W, strain elf1, active compounds read low 1.02 | S. cerevisiae deletion strains, locus YKL190W, strain CNB1, active compounds read low 0.989 | S. cerevisiae deletion strains, locus YKR001C, strain vps1, active compounds read low 1.03 | S. cerevisiae deletion strains, locus YKR026C, strain gcn3, active compounds read low 0.998 | S. cerevisiae deletion strains, locus YKR091W, strain srl3, active compounds read low 1.01 | S. cerevisiae deletion strains, locus YLL001W, strain dnm1, active compounds read low 0.977 | S. cerevisiae deletion strains, locus YLL026W, active compounds read low 1.01 | S. cerevisiae deletion strains, locus YLL041C, strain sdh2, active compounds read low 1.02 | S. cerevisiae deletion strains, locus YLR027C, strain aat2, active compounds read low 1.01 | S. cerevisiae deletion strains, locus YLR039C, strain RIC1, active compounds read low 1.03 | S. cerevisiae deletion strains, locus YLR058C, strain SHM2, active compounds read low 0.97 | S. cerevisiae deletion strains, locus YLR102C, strain apc9, active compounds read low 0.995 | S. cerevisiae deletion strains, locus YLR113W, strain HOG1, active compounds read low 1.01 | S. cerevisiae deletion strains, locus YLR221C, strain rsa3, active compounds read low 1.02 | S. cerevisiae deletion strains, locus YLR258W, strain gsy2, active compounds read low 1.02 | S. cerevisiae deletion strains, locus YLR262C, strain YPT6 (second series), active compounds read low 1.06 | S. cerevisiae deletion strains, locus YLR262C, strain YPT6, active compounds read low 0.986 | S. cerevisiae deletion strains, locus YLR268W, strain sec22, active compounds read low 1.07 | S. cerevisiae deletion strains, locus YLR320W, strain mms22, active compounds read low 1.04 | S. cerevisiae deletion strains, locus YLR330W, strain CHS5, active compounds read low 0.988 | S. cerevisiae deletion strains, locus YLR342W, strain FKS1 (second series), active compounds read low 0.928 | S. cerevisiae deletion strains, locus YLR342W, strain FKS1, active compounds read low 1.02 | S. cerevisiae deletion strains, locus YLR357W, strain rsc2, active compounds read low 1.03 | S. cerevisiae deletion strains, locus YLR370C, strain arc18, active compounds read low 1.01 | S. cerevisiae deletion strains, locus YLR371W, strain rom2, active compounds read low 0.986 | S. cerevisiae deletion strains, locus YLR384C, strain iki3, active compounds read low 1.01 | S. cerevisiae deletion strains, locus YLR418C, strain cdc73, active compounds read low 0.983 | S. cerevisiae deletion strains, locus YML016C, strain PPZ1, active compounds read low 0.984 | S. cerevisiae deletion strains, locus YML032C, strain rad52, active compounds read low 0.982 | S. cerevisiae deletion strains, locus YML120C, strain ndi1, active compounds read low 1.02 | S. cerevisiae deletion strains, locus YML124C, strain tub3, active compounds read low 0.985 | S. cerevisiae deletion strains, locus YMR058W, strain fet3, active compounds read low 1.03 | S. cerevisiae deletion strains, locus YMR078C, strain ctf18, active compounds read low 0.98 | S. cerevisiae deletion strains, locus YMR125W, strain sto1, active compounds read low 1.01 | S. cerevisiae deletion strains, locus YMR129W, active compounds read low 1.02 | S. cerevisiae deletion strains, locus YMR205C, strain PFK2, active compounds read low 1.02 | S. cerevisiae deletion strains, locus YMR223W, strain ubp8, active compounds read low 0.94 | S. cerevisiae deletion strains, locus YMR231W, strain pep5, active compounds read low 1.02 | S. cerevisiae deletion strains, locus YMR263W, strain SAP30, active compounds read low 0.984 and 1.02 | S. cerevisiae deletion strains, locus YMR307W, strain GAS1, active compounds read low 1.04 | S. cerevisiae deletion strains, locus YNL067W, strain RPL9B, active compounds read low 0.996 | S. cerevisiae deletion strains, locus YNL071W, strain lat1, active compounds read low 1.02 | S. cerevisiae deletion strains, locus YNL128W, strain TEP1, active compounds read low 0.975 and 1.02 | S. cerevisiae deletion strains, locus YNL153C, strain GIM3, active compounds read low 0.992 | S. cerevisiae deletion strains, locus YNL175C, strain NOP13, active compounds read low 1.04 | S. cerevisiae deletion strains, locus YNL183C, strain NPR1, active compounds read low 0.982 | S. cerevisiae deletion strains, locus YNL197C, strain WHI3, active compounds read low 1.09 | S. cerevisiae deletion strains, locus YNL209W, strain ssb2, active compounds read low 1.02 | S. cerevisiae deletion strains, locus YNL224C, strain SQS1, active compounds read low 1.05 | S. cerevisiae deletion strains, locus YNL233W, strain BNI4, active compounds read low 0.983 | S. cerevisiae deletion strains, locus YNL248C, strain rpa49, active compounds read low 1.02 | S. cerevisiae deletion strains, locus YNL250W, strain rad50, active compounds read low 0.975 | S. cerevisiae deletion strains, locus YNL271C, strain bni1, active compounds read low 1 | S. cerevisiae deletion strains, locus YNL298W, strain CLA4, active compounds read low 0.981 | S. cerevisiae deletion strains, locus YNL307C, strain MCK1, active compounds read low 0.972 | S. cerevisiae deletion strains, locus YNL322C, strain KRE1 (second series), active compounds read low 1.01 | S. cerevisiae deletion strains, locus YNL322C, strain KRE1, active compounds read low 0.986 | S. cerevisiae deletion strains, locus YNR049C, strain mso1, active compounds read low 1.01 | S. cerevisiae deletion strains, locus YNR052C, strain pop2, active compounds read low 0.986 | S. cerevisiae deletion strains, locus YOL006C, strain TOP1, active compounds read low 1.05 | S. cerevisiae deletion strains, locus YOL012C, strain htz1 1 | S. cerevisiae deletion strains, locus YOL147C, strain pex11, active compounds read low 0.988 | S. cerevisiae deletion strains, locus YOR001W, strain rrp6, active compounds read low 1.06 | S. cerevisiae deletion strains, locus YOR061W, strain CKA2, active compounds read low 0.975 | S. cerevisiae deletion strains, locus YOR069W, strain VPS5, active compounds read low 0.981 | S. cerevisiae deletion strains, locus YOR070C, strain gyp1, active compounds read low 1.02 | S. cerevisiae deletion strains, locus YOR080W, strain dia2, active compounds read low 1.03 | S. cerevisiae deletion strains, locus YOR083W, strain WHI5 (second series), active compounds read low 1.04 | S. cerevisiae deletion strains, locus YOR083W, strain WHI5, active compounds read low 1.01 | S. cerevisiae deletion strains, locus YOR106W, strain vam3, active compounds read low 1.07 | S. cerevisiae deletion strains, locus YOR136W, strain idh2, active compounds read low 0.977 | S. cerevisiae deletion strains, locus YOR144C, strain elg1, active compounds read low 0.988 | S. cerevisiae deletion strains, locus YOR184W, strain ser1, active compounds read low 0.993 | S. cerevisiae deletion strains, locus YOR231W, strain MKK1, active compounds read low 1.02 | S. cerevisiae deletion strains, locus YOR265W, strain rbl2, active compounds read low 1.01 | S. cerevisiae deletion strains, locus YOR270C, strain vph1, active compounds read low 1.09 | S. cerevisiae deletion strains, locus YOR290C, strain snf2, active compounds read low 1.02 | S. cerevisiae deletion strains, locus YOR316C, strain cot1, active compounds read low 0.99 | S. cerevisiae deletion strains, locus YPL051W, strain arl3, active compounds read low 1.02 | S. cerevisiae deletion strains, locus YPL055C, strain LGE1, active compounds read low 0.937 and 1.01 | S. cerevisiae deletion strains, locus YPL078C, strain atp4, active compounds read low 1.01 | S. cerevisiae deletion strains, locus YPL106C, strain sse1, active compounds read low 1.07 | S. cerevisiae deletion strains, locus YPL240C, strain hsp82, active compounds read low 0.977 | S. cerevisiae deletion strains, locus YPL241C, strain CIN2, active compounds read low 0.994 and 1.01 | S. cerevisiae deletion strains, locus YPL256C, strain CLN2, active compounds read low 1.03 | S. cerevisiae deletion strains, locus YPR119W, strain clb2, active compounds read low 0.989 | S. cerevisiae deletion strains, locus YPR141C, strain kar3, active compounds read low 0.974 | S. cerevisiae deletion strains, locus YPR163C, strain tif3, active compounds read low 0.993 | S. cerevisiae deletion strains, locus YPR167C, strain met16, active compounds read low 0.993 | S. cerevisiae deletion strains, strain wtn01, active compounds read low 0.995 | S. cerevisiae strains, strain wild type, active compounds read low 0.982
